About 2,000 (36%) of roughly 5,500 compounds were called active. Another 18% or so got no clear call; they are omitted. Rule as the data show it: active = normalized growth mostly below about 0.91 (no sharp cut-off); inconclusive = no clear call, values can overlap the other calls; inactive = mostly above about 0.92. The list shows a part of the results.
Test: chemical genetic growth profiling, strain panel (AID 1159580);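 also: tested at 20 µM; growth read once vehicle control cultures reached saturation at 30 °C; 1 = growth at the plate median or of vehicle wells; lower values mean less growth of the strain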
Details: growth OD

Measured: normalized growth

C[C@@H]1C(=O)OC2[C@H](O)C34[C@@H]5OC(=O)[C@@]3(O[C@@H]3OC(=O)[C@H](O)[C@@]34[C@H](C(C)(C)C)[C@H]5O)[C@]21O (some centres undefined)
inactive: S. cerevisiae deletion strains, locus YJR066W, strain TOR1, hits give low values 0.958 | S. cerevisiae deletion strains, locus YKL009W, strain mrt4, hits give low values 1.02 | S. cerevisiae deletion strains, locus YKL068W, hits give low values 1 | S. cerevisiae deletion strains, locus YKL085W, strain MDH1 (second series), hits give low values 1.01 | S. cerevisiae deletion strains, locus YKL085W, strain MDH1, hits give low values 1.01 | S. cerevisiae deletion strains, locus YKL160W, strain elf1, hits give low values 0.981 | S. cerevisiae deletion strains, locus YKL190W, strain CNB1, hits give low values 0.993 | S. cerevisiae deletion strains, locus YKR001C, strain vps1, hits give low values 1.02 | S. cerevisiae deletion strains, locus YKR026C, strain gcn3, hits give low values 0.977 | S. cerevisiae deletion strains, locus YKR091W, strain srl3, hits give low values 0.955 | S. cerevisiae deletion strains, locus YLL001W, strain dnm1, hits give low values 0.987 | S. cerevisiae deletion strains, locus YLL026W, hits give low values 0.984 | S. cerevisiae deletion strains, locus YLL041C, strain sdh2, hits give low values 0.971 | S. cerevisiae deletion strains, locus YLR027C, strain aat2, hits give low values 0.973 | S. cerevisiae deletion strains, locus YLR039C, strain RIC1, hits give low values 1 | S. cerevisiae deletion strains, locus YLR058C, strain SHM2, hits give low values 1 | S. cerevisiae deletion strains, locus YLR102C, strain apc9, hits give low values 1.01 | S. cerevisiae deletion strains, locus YLR113W, strain HOG1, hits give low values 0.997 | S. cerevisiae deletion strains, locus YLR221C, strain rsa3, hits give low values 0.978 | S. cerevisiae deletion strains, locus YLR258W, strain gsy2, hits give low values 0.978 | S. cerevisiae deletion strains, locus YLR262C, strain YPT6 (second series), hits give low values 0.964 | S. cerevisiae deletion strains, locus YLR262C, strain YPT6, hits give low values 1.01 | S. cerevisiae deletion strains, locus YLR268W, strain sec22, hits give low values 1.02 | S. cerevisiae deletion strains, locus YLR320W, strain mms22, hits give low values 0.98 | S. cerevisiae deletion strains, locus YLR330W, strain CHS5, hits give low values 1.01 | S. cerevisiae deletion strains, locus YLR342W, strain FKS1 (second series), hits give low values 1.01 | S. cerevisiae deletion strains, locus YLR342W, strain FKS1, hits give low values 0.982 | S. cerevisiae deletion strains, locus YLR357W, strain rsc2, hits give low values 0.932 | S. cerevisiae deletion strains, locus YLR370C, strain arc18, hits give low values 0.97 | S. cerevisiae deletion strains, locus YLR371W, strain rom2, hits give low values 1.02 | S. cerevisiae deletion strains, locus YLR384C, strain iki3, hits give low values 0.981 | S. cerevisiae deletion strains, locus YLR418C, strain cdc73, hits give low values 1.02 | S. cerevisiae deletion strains, locus YML016C, strain PPZ1, hits give low values 1.01 | S. cerevisiae deletion strains, locus YML032C, strain rad52, hits give low values 1 | S. cerevisiae deletion strains, locus YML120C, strain ndi1, hits give low values 0.975 | S. cerevisiae deletion strains, locus YML124C, strain tub3, hits give low values 1.02 | S. cerevisiae deletion strains, locus YMR058W, strain fet3, hits give low values 0.966 | S. cerevisiae deletion strains, locus YMR078C, strain ctf18, hits give low values 1.02 | S. cerevisiae deletion strains, locus YMR125W, strain sto1, hits give low values 0.941 | S. cerevisiae deletion strains, locus YMR129W, hits give low values 0.959 | S. cerevisiae deletion strains, locus YMR205C, strain PFK2, hits give low values 0.984 | S. cerevisiae deletion strains, locus YMR223W, strain ubp8, hits give low values 1.03 | S. cerevisiae deletion strains, locus YMR231W, strain pep5, hits give low values 0.984 | S. cerevisiae deletion strains, locus YMR263W, strain SAP30, hits give low values 1 | S. cerevisiae deletion strains, locus YMR307W, strain GAS1, hits give low values 0.979 | S. cerevisiae deletion strains, locus YNL067W, strain RPL9B, hits give low values 0.995 | S. cerevisiae deletion strains, locus YNL071W, strain lat1, hits give low values 0.974 | S. cerevisiae deletion strains, locus YNL183C, strain NPR1, hits give low values 0.973 | S. cerevisiae deletion strains, locus YNL209W, strain ssb2, hits give low values 0.971 | S. cerevisiae deletion strains, locus YNL233W, strain BNI4, hits give low values 1 | S. cerevisiae deletion strains, locus YNL248C, strain rpa49, hits give low values 0.961 | S. cerevisiae deletion strains, locus YNL250W, strain rad50, hits give low values 1.02 | S. cerevisiae deletion strains, locus YNL271C, strain bni1, hits give low values 1.01 | S. cerevisiae deletion strains, locus YNL298W, strain CLA4, hits give low values 1.02 | S. cerevisiae deletion strains, locus YNL307C, strain MCK1, hits give low values 1.03 | S. cerevisiae deletion strains, locus YNL322C, strain KRE1 (second series), hits give low values 0.963 | S. cerevisiae deletion strains, locus YNL322C, strain KRE1, hits give low values 1 | S. cerevisiae deletion strains, locus YNR049C, strain mso1, hits give low values 0.95 | S. cerevisiae deletion strains, locus YNR052C, strain pop2, hits give low values 1.01 | S. cerevisiae deletion strains, locus YOL012C, strain htz1 1.18 | S. cerevisiae deletion strains, locus YOL147C, strain pex11, hits give low values 1.02 | S. cerevisiae deletion strains, locus YOR001W, strain rrp6, hits give low values 0.972 | S. cerevisiae deletion strains, locus YOR061W, strain CKA2, hits give low values 1 | S. cerevisiae deletion strains, locus YOR069W, strain VPS5, hits give low values 0.997 | S. cerevisiae deletion strains, locus YOR070C, strain gyp1, hits give low values 0.988 | S. cerevisiae deletion strains, locus YOR080W, strain dia2, hits give low values 0.951 | S. cerevisiae deletion strains, locus YOR083W, strain WHI5, hits give low values 0.988 | S. cerevisiae deletion strains, locus YOR106W, strain vam3, hits give low values 0.978 | S. cerevisiae deletion strains, locus YOR136W, strain idh2, hits give low values 1.01 | S. cerevisiae deletion strains, locus YOR144C, strain elg1, hits give low values 1.01 | S. cerevisiae deletion strains, locus YOR184W, strain ser1, hits give low values 1.03 | S. cerevisiae deletion strains, locus YOR231W, strain MKK1, hits give low values 1.02 | S. cerevisiae deletion strains, locus YOR265W, strain rbl2, hits give low values 0.977 | S. cerevisiae deletion strains, locus YOR270C, strain vph1, hits give low values 0.935 | S. cerevisiae deletion strains, locus YOR290C, strain snf2, hits give low values 0.953 | S. cerevisiae deletion strains, locus YOR316C, strain cot1, hits give low values 1.02 | S. cerevisiae deletion strains, locus YPL051W, strain arl3, hits give low values 0.985 | S. cerevisiae deletion strains, locus YPL055C, strain LGE1, hits give low values 0.998 | S. cerevisiae deletion strains, locus YPL078C, strain atp4, hits give low values 0.984 | S. cerevisiae deletion strains, locus YPL106C, strain sse1, hits give low values 0.944 | S. cerevisiae deletion strains, locus YPL240C, strain hsp82, hits give low values 0.979 | S. cerevisiae deletion strains, locus YPL241C, strain CIN2, hits give low values 0.99 | S. cerevisiae deletion strains, locus YPL256C, strain CLN2, hits give low values 1.06 | S. cerevisiae deletion strains, locus YPR119W, strain clb2, hits give low values 1.01 | S. cerevisiae deletion strains, locus YPR141C, strain kar3, hits give low values 1.01 | S. cerevisiae deletion strains, locus YPR163C, strain tif3, hits give low values 1.02 | S. cerevisiae deletion strains, locus YPR167C, strain met16, hits give low values 1.02 | S. cerevisiae deletion strains, strain wtn01, hits give low values 1.04 | S. cerevisiae strains, strain wild type, hits give low values 0.983

Reference: PubChem BioAssay AID1159580 (chemical genetic matrix, 2015)
